Experimental data taken from the antibiotic and cytotoxicity screens of Wong et al. (2023).
In all, about 39,000 compounds went through this assay and about 1,500 (3.8%) were called active. The entries come from a sample that favours actives as a whole.

test system: HSkMC (human skeletal muscle cells); assay: cytotoxicity call (relative viability < 0.9); details: 10 µM

| Structure (SMILES) | cytotoxicity call |
| --- | --- |
| C[C@@H]1CN([C@@H](C)CO)C(=O)c2c(c3ccccc3n2C)-c2ccccc2CO[C@@H]1CN(C)S(=O)(=O)c1ccc(C(F)(F)F)cc1 | inactive |
| C[C@H](NC(=O)C[C@H]1CC[C@H](NC(=O)CN2CCOCC2)[C@@H](CO)O1)c1ccccc1 | inactive |
| C[C@H](CO)N1C[C@H](C)[C@H](CN(C)C(=O)Nc2ccc(C(F)(F)F)cc2)OCCCC[C@H](C)Oc2ccc(NC(=O)c3ccccc3)cc2C1=O | inactive |
| C[C@@H]1CN([C@H](C)CO)C(=O)c2cc(-c3ccc(C(=O)N(C)C)cc3)cnc2O[C@H]1CN(C)C(=O)c1ccncc1 | inactive |
| COc1cccc(NC(=O)N(C)C[C@H]2Oc3cc(C#Cc4ccncc4)ccc3S(=O)(=O)N([C@@H](C)CO)C[C@@H]2C)c1 | active |
| C[C@@H]1CN([C@@H](C)CO)C(=O)Cc2cc(NC(=O)Nc3cccc4ccccc34)ccc2O[C@@H]1CN(C)Cc1ccc2c(c1)OCO2 | inactive |
| C[C@H](CO)N1C[C@H](C)[C@H](CN(C)C(=O)Nc2ccc(F)cc2)OCCCC[C@H](C)Oc2ccc(NC(=O)Nc3ccc4c(c3)OCO4)cc2C1=O | inactive |
| C[C@@H]1CN([C@H](C)CO)C(=O)c2cc(NC(=O)Nc3cccc4ccccc34)ccc2O[C@H]1CN(C)Cc1ccccc1 | inactive |
| C[C@@H]1CN([C@H](C)CO)S(=O)(=O)c2ccc(-c3cncnc3)cc2O[C@@H]1CN(C)C(=O)C1CCCCC1 | inactive |
| C=CC[C@H](CC(=O)N(CCO)Cc1ccccc1)C(=O)NC[C@H](OC(=O)[C@@H](CC=C)Cc1ccc(F)cc1)c1ccccc1 | active |
| COc1ccc(S(=O)(=O)Nc2ccc3c(c2)C(=O)N([C@H](C)CO)C[C@@H](C)[C@H](CN(C)Cc2ccc(C(F)(F)F)cc2)OCCCC[C@H](C)O3)cc1 | inactive |
| CON=C(C(=O)NC1C(=O)N2C(C(=O)OCOC(=O)C(C)(C)C)=C(C=Cc3scnc3C)CSC12)c1csc(N)n1 (configuration not stated) | inactive |
| COC(=O)c1c2oc(c1C(=O)OC)C(=O)N[C@H](Cc1ccccc1)Cn1cc(nn1)CNC(=O)[C@H](Cc1ccccc1)NC(=O)N[C@@H](CO)CC2 | inactive |
| C[C@@H]1CN([C@H](C)CO)C(=O)c2cccc(NC(=O)c3ccc(-c4nccs4)cc3)c2O[C@@H]1CN(C)Cc1ccc(C(F)(F)F)cc1 | inactive |
| COCCOC(=O)N1C(=O)[C@@]2(c3cc(C#CC4=CCCCC4)ccc31)[C@H](C(=O)N1CCc3cc(OC)c(OC)cc3C1)[C@H]1C(=O)O[C@H](c3ccccc3)[C@H](c3ccccc3)N1[C@@H]2c1ccccc1OCCO | active |
| Cc1ccc(S(=O)(=O)Nc2ccc3c(c2)C(=O)N([C@H](C)CO)C[C@@H](C)[C@@H](CN(C)Cc2ccc(-c4ccccc4)cc2)O3)cc1 | active |
| CCCC(=O)Nc1ccc2c(c1)OC[C@@H](C)N(C(=O)Cc1ccccn1)C[C@@H](C)[C@H](OC)CN(C)C2=O | inactive |
| C[C@H]1CCCCO[C@H](CN(C)C(=O)Cc2ccccc2)[C@@H](C)CN([C@@H](C)CO)C(=O)c2cc(NC(=O)Nc3ccccc3)ccc2O1 | inactive |
| COc1ccc(S(=O)(=O)N(C)C[C@@H]2OCCCC[C@H](C)Oc3ccc(NC(=O)Nc4ccc(C(F)(F)F)cc4)cc3C(=O)N([C@H](C)CO)C[C@@H]2C)cc1 | inactive |
| C[C@@H]1CN([C@H](C)CO)C(=O)Cc2cc(NS(=O)(=O)c3ccc(F)cc3)ccc2O[C@H]1CN(C)Cc1ccc(Oc2ccccc2)cc1 | active |
| C[C@@H]1CN([C@H](C)CO)C(=O)c2c(c3ccccc3n2C)-c2ccccc2CO[C@@H]1CN(C)Cc1ccccc1C(F)(F)F | active |
| CC(C)(C)c1ccc(C(=O)Nc2cccc(C(F)(F)F)c2)cc1 | inactive |
| CC[C@@H]1/C=C(\C)C[C@H](C)C[C@H](OC)[C@H]2O[C@@](O)(C(=O)C(=O)N3CCCC[C@H]3C(=O)O[C@H](/C(C)=C/[C@@H]3CC[C@H](Cl)[C@H](OC)C3)[C@H](C)[C@@H](O)CC1=O)[C@H](C)C[C@@H]2OC | inactive |

| Structure (SMILES) | cytotoxicity call |
| --- | --- |
| C[C@@H]1CN([C@H](C)CO)C(=O)c2cccc(NC(=O)Nc3ccc(C(F)(F)F)cc3)c2O[C@H]1CN(C)Cc1ccc(C(F)(F)F)cc1 | inactive |
| C[C@@H]1CCCCO[C@@H](CN(C)C(=O)Nc2cccc3ccccc23)[C@H](C)CN([C@@H](C)CO)C(=O)c2cc(NC(=O)Nc3ccc(C(F)(F)F)cc3)ccc2O1 | inactive |
| C[C@H]1CN([C@@H](C)CO)C(=O)c2cc(NC(=O)NC3CCCCC3)ccc2O[C@H]1CN(C)S(=O)(=O)c1cn(C)cn1 | inactive |
| C[C@H](CO)N1C[C@H](C)[C@@H](CN(C)Cc2ccc(Cl)c(Cl)c2)OCCCC[C@H](C)Oc2ccc(NS(=O)(=O)c3ccc(Cl)cc3)cc2C1=O | inactive |
| CCCCCCCCCCCCC[N+](C)(C)Cc1ccccc1.O.[Cl-] | active |
| C[C@@H]1CN([C@@H](C)CO)C(=O)Cc2cc(NC(=O)Nc3ccc(C(F)(F)F)cc3)ccc2O[C@@H]1CN(C)C(=O)Nc1ccc(F)cc1 | active |
| C[C@@H]1CN([C@H](C)CO)C(=O)c2cc(NC(=O)Nc3ccc(C(F)(F)F)cc3)ccc2O[C@@H](C)CCCCO[C@H]1CN(C)Cc1ccc(Cl)c(Cl)c1 | inactive |
| C[C@H]1CN([C@@H](C)CO)C(=O)Cc2cc(NS(=O)(=O)c3ccc(F)cc3)ccc2O[C@H]1CN(C)Cc1ccc(Cl)c(Cl)c1 | inactive |
| C[C@@H]1CN([C@@H](C)CO)C(=O)Cc2cc(NC(=O)Nc3ccc(C(F)(F)F)cc3)ccc2O[C@H]1CN(C)CC1CCCCC1 | active |
| Cc1ccc(S(=O)(=O)N(C)C[C@H]2Oc3ccc(NC(=O)CCCN(C)C)cc3CC(=O)N([C@H](C)CO)C[C@@H]2C)cc1 | inactive |
| COc1cc2ncnc(Nc3ccc(F)c(Cl)c3)c2cc1OCCCN1CCOCC1 | inactive |
| Cc1noc(C)c1NC(=O)Nc1ccc2c(c1)C(=O)N([C@H](C)CO)C[C@H](C)[C@H](CN(C)Cc1ccc(C(F)(F)F)cc1)OCCCC[C@H](C)O2 | inactive |
| C[C@H]1CCCCO[C@H](CN(C)C(=O)Nc2ccc(C(F)(F)F)cc2)[C@@H](C)CN([C@@H](C)CO)C(=O)c2cc(NS(=O)(=O)c3ccc(F)cc3)ccc2O1 | active |
| C[C@@H]1CN([C@H](C)CO)C(=O)c2cc(NC(=O)Nc3cccc4ccccc34)ccc2O[C@@H]1CN(C)C(=O)Nc1ccc2c(c1)OCO2 | inactive |
| NCC[C@@H]1CC[C@@H](NC(=O)c2ccccc2F)[C@@H](CO)O1 | inactive |
| CC(C)NC(=O)Nc1ccc2c(c1)C(=O)N([C@@H](C)CO)C[C@@H](C)[C@H](CN(C)Cc1ccc(Cl)c(Cl)c1)OCCCC[C@@H](C)O2 | inactive |
| C[C@H](CO)N1C[C@H](C)[C@@H](CN(C)Cc2ccc(Cl)c(Cl)c2)Oc2ccc(NC(=O)Nc3ccccc3)cc2CC1=O | inactive |
| C[C@@H]1CN([C@@H](C)CO)C(=O)Cc2cc(NC(=O)Nc3ccccc3)ccc2O[C@H]1CN(C)Cc1ccc(Oc2ccccc2)cc1 | inactive |
| O=C(C[C@@H]1C[C@@H]2c3cc(NS(=O)(=O)c4ccc(F)cc4)ccc3O[C@@H]2[C@@H](CO)O1)N1CCOCC1 | inactive |
| CCCNC(=O)N1C[C@H](O)COC[C@@H]2O[C@@H](CC(=O)NCc3ccncn3)CC[C@H]21 | inactive |
| COc1ccc(CN(C)C[C@@H]2OCCCC[C@@H](C)Oc3ccc(NC(=O)c4ccccc4)cc3C(=O)N([C@@H](C)CO)C[C@@H]2C)cc1 | inactive |
| CC(C)NC(=O)Nc1cccc2c1O[C@@H](CN(C)S(=O)(=O)c1ccccc1)[C@H](C)CN([C@H](C)CO)C2=O | inactive |
| CC(C)CC(NC(=O)C(C)NC(=O)CNC(=O)C(NC=O)C(C)C)C(=O)NC(C)C(=O)NC(C(=O)NC(C(=O)NC(C(=O)NC(Cc1c[nH]c2ccccc12)C(=O)NC(CC(C)C)C(=O)NC(Cc1c[nH]c2ccccc12)C(=O)NC(CC(C)C)C(=O)NC(Cc1c[nH]c2ccccc12)C(=O)NC(CC(C)C)C(=O)NC(Cc1c[nH]c2ccccc12)C(=O)NCCO)C(C)C)C(C)C)C(C)C (configuration not stated) [GRAMICIDIN (gramicidin A shown) ] | active |

| Structure (SMILES) | cytotoxicity call |
| --- | --- |
| Cn1nc(Cn2ccnc2)c2c1CN(CCO)C2 | inactive |
| C[C@@H]1CN([C@H](C)CO)C(=O)Cc2cc(NC(=O)Nc3ccc(C(F)(F)F)cc3)ccc2O[C@H]1CN(C)Cc1ccc(Cl)c(Cl)c1 | active |
| COc1ccc(NC(=O)Nc2ccc3c(c2)C(=O)N([C@H](C)CO)C[C@H](C)[C@@H](CN(C)C(=O)Nc2c(C)noc2C)OCCCC[C@@H](C)O3)cc1 | inactive |
| C[C@H](CO)N1C[C@H](C)[C@@H](CN(C)S(=O)(=O)c2ccc(Cl)cc2)Oc2ccc(NC(=O)Nc3ccc(C(F)(F)F)cc3)cc2CC1=O | inactive |
| CCn1c(Cl)nc2c1c(=O)n(C)c(=O)n2C | inactive |
| C[C@@H]1CN([C@@H](C)CO)C(=O)c2cc(NC(=O)CCN3CCOCC3)ccc2O[C@@H]1CN(C)S(C)(=O)=O | inactive |
| C[C@H]1CN([C@@H](C)CO)C(=O)c2cc(NC(=O)CCCN(C)C)ccc2O[C@H]1CN(C)Cc1ccc2c(c1)OCO2 | inactive |
| COc1ccc(NC(=O)Nc2ccc3c(c2)CC(=O)N([C@H](C)CO)C[C@H](C)[C@H](CN(C)Cc2ccc(C(F)(F)F)cc2)O3)cc1 | inactive |
| N=C(C[n+]1ccccc1)NO | inactive |
| O=C(C[C@H]1CC[C@H]2[C@@H](COC[C@@H](O)CN2S(=O)(=O)c2ccc(Oc3ccccc3)cc2)O1)NC1CCC1 | inactive |
| N#C[C@H]1N[C@@H](CO)[C@@H]1c1ccccc1 | inactive |
| COC(=O)[C@@H]1CCCC1=O | inactive |
| C[C@H](CO)N1C[C@H](C)[C@H](CN(C)Cc2ccc(C(F)(F)F)cc2)OCc2ccccc2-c2c(n(C)c3ccccc23)C1=O | inactive |
| C[C@@H]1CN([C@H](C)CO)C(=O)c2cc(NC(=O)Nc3ccc(C(F)(F)F)cc3)ccc2O[C@@H](C)CCCCO[C@@H]1CN(C)CC1CCCCC1 | active |
| C[C@H](CO)N1C[C@H](C)[C@H](CN(C)Cc2ccc(C(=O)O)cc2)Oc2ccc(NC(=O)c3ccncc3)cc2C1=O | inactive |
| C[C@H](CO)N1C[C@H](C)[C@H](CN(C)CC2CC2)Oc2ccc(NS(=O)(=O)c3cccs3)cc2C1=O | inactive |
| COc1ccccc1CN(C)C[C@H]1OCc2ccccc2-c2c(n(C)c3ccccc23)C(=O)N([C@@H](C)CO)C[C@@H]1C | inactive |
| COc1ccc(NC(=O)Nc2ccc3c(c2)C(=O)N([C@@H](C)CO)C[C@H](C)[C@H](CN(C)C(=O)Nc2cccc4ccccc24)O3)cc1 | inactive |
| C[C@@H]1CN([C@@H](C)CO)C(=O)Cc2cc(NC(=O)Nc3ccccc3)ccc2O[C@H]1CN(C)Cc1ccc(Cl)c(Cl)c1 | inactive |
| C[C@@H]1CCCCO[C@@H](CN(C)Cc2ccc(Cl)c(Cl)c2)[C@H](C)CN([C@@H](C)CO)C(=O)c2cc(NC(=O)Nc3ccc4c(c3)OCO4)ccc2O1 | inactive |
| C[C@@H]1CCCCO[C@@H](CN(C)Cc2ccncc2)[C@H](C)CN([C@H](C)CO)C(=O)c2cc(NC(=O)Nc3ccc(C(F)(F)F)cc3)ccc2O1 | inactive |
